Data: PubChem BioAssay AID504339 (National Center for Advancing Translational Sciences (NCATS), 2011)
Among all 390,000 compounds or so, about 17,000 (4.4%) were called active. Roughly 8% stayed inconclusive and do not appear here. Many of the other results were omitted from the sample, so actives are more common in it than they were. A number with no mark means an inactive call. Calls follow the shape of the dose curve; as a rule, active = well fitted inhibition curve with a large enough effect; inconclusive = small, poorly fitted or top-dose-only effect; inactive = no such curve, though single readings can be large or run the other way.

What follows are molecules tested against Lysine-specific demethylase 4A (Homo sapiens) (UniProt O75164) (assay: qHTS Assay for Inhibitors of JMJD2A-Tudor Domain). Settings: AlphaScreen JMJD2A-Tudor / H3K4me3 peptide binding; series mostly up to 114 µM; activity change, negative = inhibition: at the top concentration.
% is scaled to controls: 0 for no effect and ±100 for the full control effect; potency is read from the fitted curve at half-maximal effect.
Also: nearly all actives have a fitted effect of over 50% in size.

Sequence of Lysine-specific demethylase 4A (Homo sapiens) (O75164 whole entry, looked up, the tested form may be a part): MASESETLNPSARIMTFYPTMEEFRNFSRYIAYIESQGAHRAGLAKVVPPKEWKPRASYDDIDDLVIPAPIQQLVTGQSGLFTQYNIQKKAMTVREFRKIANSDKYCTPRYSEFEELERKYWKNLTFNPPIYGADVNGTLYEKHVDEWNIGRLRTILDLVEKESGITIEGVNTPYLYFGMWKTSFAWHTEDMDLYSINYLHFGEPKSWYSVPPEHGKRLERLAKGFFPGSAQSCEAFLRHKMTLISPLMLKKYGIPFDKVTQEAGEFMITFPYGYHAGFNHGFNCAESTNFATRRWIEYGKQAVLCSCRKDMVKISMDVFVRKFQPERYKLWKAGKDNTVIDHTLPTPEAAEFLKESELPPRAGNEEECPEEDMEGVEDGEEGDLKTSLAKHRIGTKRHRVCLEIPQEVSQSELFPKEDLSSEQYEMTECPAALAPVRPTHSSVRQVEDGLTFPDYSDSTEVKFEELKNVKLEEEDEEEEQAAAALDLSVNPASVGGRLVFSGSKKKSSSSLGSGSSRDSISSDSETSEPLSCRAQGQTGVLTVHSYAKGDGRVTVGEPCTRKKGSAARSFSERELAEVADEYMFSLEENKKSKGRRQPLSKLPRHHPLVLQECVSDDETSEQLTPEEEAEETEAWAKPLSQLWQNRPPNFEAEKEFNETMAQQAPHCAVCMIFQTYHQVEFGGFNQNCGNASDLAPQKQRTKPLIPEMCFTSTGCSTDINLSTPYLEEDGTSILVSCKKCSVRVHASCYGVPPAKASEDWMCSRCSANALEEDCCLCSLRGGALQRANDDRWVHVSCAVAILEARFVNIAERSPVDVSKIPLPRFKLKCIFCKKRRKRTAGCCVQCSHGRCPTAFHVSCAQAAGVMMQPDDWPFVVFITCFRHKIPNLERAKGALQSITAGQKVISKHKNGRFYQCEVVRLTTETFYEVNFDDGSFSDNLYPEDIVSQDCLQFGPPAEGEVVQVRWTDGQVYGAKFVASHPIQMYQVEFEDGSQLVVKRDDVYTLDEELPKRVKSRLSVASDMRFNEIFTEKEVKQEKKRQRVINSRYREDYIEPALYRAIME

SMILES	activity change, negative = inhibition	Potency
O=C(NC1CC(=O)N(c2ccccc2)C1)c1ccco1 (stereo not drawn)	-14%	
Cc1nn(Cc2ccc(F)cc2)c(C)c1NC(=O)c1cc(CC(C)C)on1	-9.56%	
CCc1ccc(OCCCn2c(CCCNC(=O)C3CCCCC3)nc3ccccc32)cc1	-13.1% [at 57.1 µM]	
Cc1ccc(-c2nc(=N)sn2Cc2ccccc2)cc1		4.47 µM (active)
OCc1ccc(OCCCOc2cccc3cccnc23)cc1	-22%	
O=C1CC(c2ccccc2)CC2=C1C(c1ccco1)n1nc(C(F)(F)F)nc1N2 (stereo not drawn)	-27.7%	
CC(=O)Nc1ccc(S(=O)(=O)N2CCN(C3CCCCCCC3)CC2)cc1	-30.2%	
COc1cc(NC(=O)c2nc3ccccc3nc2C)cc(OC)c1OC	-18.5%	
Cc1ccc2c(=O)c(C(=O)c3cccc(Cl)c3)cn(CC(=O)NCc3ccccc3)c2n1	0.962%	
COc1ccc(NC(=O)COCc2cc(-c3ccco3)on2)cc1	0.321%	
Cc1c(-c2cccc(NC(=O)C(C)(C)C)c2)nc2ncccn12	-1.61%	
CCCN(CCC)C(=O)C(Cc1ccccc1)NS(=O)(=O)c1ccc2c(c1)c(=O)n(C)c(=O)n2C (stereo not drawn)	-18.9%	
COc1ccc(CCNC(=O)COC(=O)c2ccc[nH]c2=O)cc1		31.6 µM (active)
Cc1ccc(-c2nn3c(=O)cc(CN4CCN(S(=O)(=O)c5ccc(Cl)cc5)CC4)nc3s2)cc1	-0.325%	
CCCCN(Cc1ccccc1)C(=O)C1CCN(Cc2sccc2C)CC1		5.62 µM (active)
Cc1c(Cl)cccc1NC(=O)N1CCN(C(=O)c2nsc3ccccc23)CC1	-0.649%	
O=C(NC1CCN(C(=S)Nc2ccc(Cl)cc2)CC1)C1CCCCC1	-8.8%	
Brc1ccccc1C1Nc2cccc3cccc(c23)N1		50.1 µM (active)
COC(=O)c1cc2occc2n1Cc1nc(-c2ccc(C)cc2)oc1C	-13.8%	
CCOCCCNC(=O)c1c(NC(=O)c2nc(SC)ncc2Cl)sc2c1CCCC2	-9.72%	
Cc1cccc(N2CCN(C(=O)Cn3ncc4c5ccccc5n(C)c4c3=O)CC2C)c1 (stereo not drawn)	0.336%	
O=C(Nc1cccc(Cl)c1N1CCOCC1)c1ccc2c(c1)OCCO2	-11.1%	
Cc1cc(C(=O)Nc2cccc(C(F)(F)F)c2)c2c(C)nn(-c3cccc(F)c3)c2n1	20.1%	
Cc1ccc(Nc2ccccc2N)cc1		44.7 µM (active)

SMILES	activity change, negative = inhibition	Potency
COc1ccc(CCNC(=O)CCCCn2c(=O)c3ccccc3n(Cc3ccccc3)c2=O)cc1OC	-5.46%	
O=C(N/N=C/c1cccc(Br)c1)c1ccc(N2CCCC2=O)cc1		56.2 µM (active)
Cc1ccc(-c2cc(-c3coc4ccccc4c3=O)c3c(n2)-c2cc(Cl)ccc2OC3)cc1	-7.84%	
O=c1c(=O)n(Cc2c(F)cccc2Cl)ccn1Cc1ccccc1	-27.3%	
O=C(O)C1CCN1C1CCCCC1 (stereo not drawn)		31.6 µM (active)
CCOc1ccccc1N(C)C(=O)c1cc2c(s1)-c1ccccc1OC2	5.82%	
CSc1ncc(Cl)c(C(=O)Nc2ccc(S(=O)(=O)N3CCCC(C)C3)cc2)n1 (stereo not drawn)	-21.5%	
CCc1ccccc1N(CC(=O)NCC1CCCO1)C(=O)CCC(=O)Nc1nccs1 (stereo not drawn)		25.1 µM (active)
O=C(O)C1CC=CC2CCN(C3CCCCC3)C(=O)C21 (stereo not drawn)	-6.21%	
Cc1ccc(-c2cnc(C3CC3)o2)cc1S(=O)(=O)Nc1cccc(C)c1C	-26.8%	
CC(=O)NC(c1cccs1)c1cc(Cl)c2cccnc2c1O (stereo not drawn)	-29.9%	
CC(C)c1ccc(NC(=O)C2CCN(c3nc(-c4ccc(C(C)C)cc4)no3)CC2)cc1	-15.6%	
CCOC(=O)c1c(NC(=O)CSc2cn(CCNC(=O)c3cccc(C(F)(F)F)c3)c3ccccc23)sc2c1CCC2	-19.4%	
Cc1c(C)c(C)c(S(=O)(=O)NCCc2ccccn2)c(C)c1C	-7.58%	
COc1ccc(NC(=O)C2CCCN(S(=O)(=O)c3c(C)[nH]c(=O)[nH]c3=O)C2)c(OC)c1 (stereo not drawn)	5.82%	
CCOC(=O)c1ccc(NC(=O)C2CC(=O)N(c3ccc4c(c3)OCCO4)C2)cc1 (stereo not drawn)	-16.7%	
Cc1ccccc1CN1CCC(CNC(=O)c2cc3ccc4cccnc4c3[nH]2)CC1	-27.2%	
COc1ccc(NC(=O)Cn2c(=O)cc(C)c3c(C)nn(-c4cccc(Cl)c4C)c32)cc1OC	-2.88%	
S=c1[nH]nc(/C=C/c2ccccc2)o1	-21%	
CCc1nnc(NC(=O)C2CC(=O)N(c3ccc4c(c3)OCCO4)C2)s1 (stereo not drawn)		25.1 µM (active)
Cc1ccc(N(CC(=O)NCc2ccc(Cl)cc2)S(=O)(=O)N(C)C)cc1	-8.33%	
CSCCC(C(=O)NC1=NCCS1)N1C(=O)c2ccccc2C1=O (stereo not drawn)		79.4 µM (active)
CN1C(=O)c2[nH]nc(-c3ccc(F)cc3)c2C1c1ccccn1 (stereo not drawn)	7.23%	
CCC(=O)Nc1nnc(S(=O)(=O)N(CC(C)C)c2ccccc2)s1	-3.73%	
